Data published in the supplement of paper PMC6555819.

How the values were obtained:
Assay in all cases: PBM binding z-score (relative to random genomic background probes); higher = stronger binding; sequences stand for … in GC…GCGATTGACAGCGTAGAATGAAGG
[1] = system: FXR:RXRa (NR concentration 270 nM, RXRa partner concentration 90 nM)
Outline: (§1)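 Regression normalization was applied to scanned fluorescence from custom Agilent 4×180K protein-binding microarrays. Before scanning, arrays were incubated 1 h with ligand-free nuclear receptor dimers, and binding was detected with antibodies against each partner (one per run). Binding z-scores use the random background probes as reference.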

[2] = system: LXRa:RXRa (NR concentration 270 nM, RXRa partner concentration 90 nM)
Outline: as §1

[3] = system: LXRa homodimer (NR concentration 270 nM)
Outline: as §1

[4] = system: LXRb homodimer (NR concentration 270 nM)
Outline: as §1

[5] = system: PPARa:RXRa (NR concentration 270 nM, RXRa partner concentration 90 nM)
Outline: as §1

[6] = system: PPARg:RXRa (NR concentration 180 nM, RXRa partner concentration 90 nM)
Outline: as §1

[7] = system: PPARg:RXRa 270nM:90nM, anti-RXR (NR concentration 270 nM, RXRa partner concentration 90 nM)
Outline: as §1

[8] = system: PPARg:RXRa 30nM:10nM, anti-RXR (NR concentration 30 nM, RXRa partner concentration 10 nM)
Outline: as §1

[9] = system: PPARg:RXRa 90nM:30nM, anti-RXR (NR concentration 90 nM, RXRa partner concentration 30 nM)
Outline: as §1

[10] = system: PPARg:RXRa DBDmut IVT, anti-RXR (DBD mutation: RXRa K156A/R161A, NR concentration 270 nM, RXRa partner concentration 90 nM)
Outline: as §1

[11] = system: PPARg:RXRa IVT, anti-PPARg (NR concentration 270 nM, RXRa partner concentration 90 nM)
Outline: as §1

[12] = system: PPARg DBDmut:RXRa IVT, anti-PPARg (DBD mutation: PPARg1 K132A/R137A, NR concentration 270 nM, RXRa partner concentration 90 nM)
Outline: as §1

[13] = system: PPARg DBDmut IVT, anti-PPARg (DBD mutation: PPARg1 K132A/R137A, NR concentration 270 nM)
Outline: as §1

[14] = system: PPARg homodimer (NR concentration 180 nM)
Outline: as §1

[15] = system: PXR:RXRa (NR concentration 270 nM, RXRa partner concentration 90 nM)
Outline: as §1

[16] = system: PXR homodimer (NR concentration 270 nM)
Outline: as §1

[17] = system: RARa:RXR (NR concentration 270 nM, RXRa partner concentration 90 nM)
Outline: as §1

[18] = system: RARa homodimer (NR concentration 270 nM)
Outline: as §1

[19] = system: RARb:RXRa (NR concentration 270 nM, RXRa partner concentration 90 nM)
Outline: as §1

Sequence | PBM binding z-score [1] | PBM binding z-score [2] | PBM binding z-score [3] | PBM binding z-score [4] | PBM binding z-score [5] | PBM binding z-score [6] | PBM binding z-score [7] | PBM binding z-score [8] | PBM binding z-score [9] | PBM binding z-score [10] | PBM binding z-score [11] | PBM binding z-score [12] | PBM binding z-score [13] | PBM binding z-score [14] | PBM binding z-score [15] | PBM binding z-score [16] | PBM binding z-score [17] | PBM binding z-score [18] | PBM binding z-score [19]
ATCGAAAGGTCGTGAGGTGAGTACACAGAAAGGC | 4.79 | 4.23 | 0.197 | 0.501 | 5.02 | 3.98 | 4.57 | 1.74 | 3.26 | 0.432 | 2.33 | 1.04 | 0.897 | 2.45 | 3.57 | 0.557 | 4.33 | 0.76 | 3.91
CCTTACGGGTCACTGACAGCTTATAGCATTTGGA | 5.14 | 3.38 | 0.0209 | -0.0269 | 4.99 | 4.12 | 4.15 | 1.74 | 3.11 | 3.83 | 3.59 | 0.471 | 0.264 | 2.05 | 2.79 | -0.111 | 3.44 | 1.14 | 3.84
GCTTACGGGTCAAAAGTTATAGCATGAATAGAAT | 5.09 | 3.43 | 0.0533 | 0.409 | 5.64 | 6.49 | 6.55 | 4.03 | 6.2 | 3.77 | 3.87 | 1.08 | 1.18 | 1.4 | 2.94 | 0.168 | 3.7 | 0.546 | 3.16
ATATGTAGGTTAGCTGGAGTCATTCAGACTAGGC | 0.00563 | 1.28 | -0.0336 | 0.0591 | 2.34 | 3 | 2.47 | 0.982 | 1.63 | 6.03 | 6.03 | 1.63 | 1.57 | 0.988 | 0.231 | -0.186 | 0.556 | 0.257 | 0.61
CCTAGTTGGTCAGGGGGTCACACACCGGATATGA | 4.51 | 4.01 | 1.32 | 7.75 | 5.36 | 5.04 | 5.76 | 2.89 | 4.92 | 1.2 | 4.57 | 2.8 | 4.19 | 3.05 | 5.01 | 1.49 | 5.48 | 1.61 | 3.74
CGTCCAAGGGCAATGCTAGGTCAGTGAAAGCATT | 0.683 | 2.37 | 0.414 | -1.33 | 0.934 | -0.00472 | 0.084 | -0.775 | -0.291 | 0.816 | 0.945 | -1.98 | -1.04 | 1.08 | 1.04 | -0.135 | 1.55 | -0.607 | 3.1
TCTACTTGGTCACGGAGGTCACACACGACGGGTA | 3.59 | 3.73 | 3.08 | 1.3 | 3.99 | 3.67 | 4.1 | 3.72 | 3.83 | 3.04 | 4.21 | 1.37 | 1.65 | 3.86 | 4.67 | 2.05 | 4.97 | 2.04 | 3.89
CAAACTAGGCCAAGGTCAAAGTCGGTTTGTGCCA | 4.09 | 3.76 | 2.16 | 0.128 | 4.79 | 6.27 | 6.01 | 3.89 | 5.74 | 6.88 | 6.61 | 0.98 | 0.266 | 1.87 | 4.28 | 1.2 | 3.97 | 0.776 | 4.07
ATATGTAGGTTACCGGGTCATTCAGTTTGCGCAT | 3.18 | 3.3 | 1.31 | 0.869 | 5.44 | 8.51 | 7.05 | 4.85 | 6.88 | 8.02 | 8.28 | 6.4 | 4.2 | 3.3 | 4.35 | 9.95 | 4.52 | 0.996 | 2.76
TTACCAAGGTGAACTGAGGTCGTTGATCCAACTC | 3.33 | 4.31 | 1.34 | -0.359 | 3.46 | 2.14 | 2.3 | 0.857 | 1.7 | 2.89 | 3.47 | 0.972 | 0.996 | 1.32 | 6.12 | 1.94 | 3.7 | -0.75 | 2.43
CCTACAGGGCCAAGGTCATTGATCAGTCAAAGCA | 3.24 | 3.38 | 0.911 | -0.2 | 3.78 | 2.72 | 3.94 | 1.45 | 3.32 | 0.158 | 1.47 | -0.788 | -0.319 | 1.8 | 3.54 | 1.53 | 3.67 | 0.267 | 3.47
GCTTACGGGTCAAAGGTTAAAGCATGAATAGAAT | 7.68 | 6.08 | 0.955 | 0.412 | 7.2 | 11.8 | 9.59 | 9.12 | 10.3 | 4.74 | 6.3 | 1.36 | 2.46 | 1.69 | 6.29 | 0.364 | 8.66 | 0.51 | 4.94
CGTCCAAGGTCAAAGGTCAGCGAAGAGATGACGG | 8.78 | 7.06 | 3.38 | 1.66 | 7.31 | 11 | 8.69 | 8.19 | 9.49 | 4.17 | 6.07 | 0.648 | 0.832 | 4.17 | 7.19 | 1.93 | 8.63 | 2.3 | –
CCTACTGGGCCATTCAGAGGTCACTGATCATATG | 1.98 | 3.26 | 4.37 | 0.018 | 3.77 | 2.57 | 3.18 | 0.819 | 2.14 | 4.42 | 4.67 | 0.462 | 0.235 | 1.87 | 3.96 | 0.772 | 4.08 | 0.335 | 3.37
TCTAGCTGGTCACGGAGGTCACACACGACGGGTA | 3.41 | 3.79 | 2.37 | 0.0556 | 3.88 | 3.35 | 3.83 | 2.33 | 3.14 | 1.56 | 3.5 | 0.457 | 0.217 | 3.03 | 4.91 | 0.955 | 5.08 | 1.08 | 3.81
